From PubChem BioAssay AID525 (The Scripps Research Institute Molecular Screening Center, 2006)
Screen size: about 65,000 compounds; about 360 (0.55%) were called active. The full list was thinned out, with actives kept by preference. Unmarked numbers belong to inactive results.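 The calls were made as follows: active = inhibition above the mean inhibition of all tested compounds plus 3 SD (cut at about 48% in these data); inactive = the rest.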

Each molecule was assayed against Steroidogenic factor 1 (Homo sapiens) (UniProt Q13285) (assay: suppressors of SF-1 driven luciferase transcription – cell-based, CHO-K1, Gal4-SF-1 LBD, luciferase luminescence, primary screen (AID 525;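 also: 0% = SF-1 transfected cells with DMSO and 100% = mock-transfected cells lacking SF-1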)). Conditions: CHO-K1 Gal4-SF-1 LBD luciferase reporter; at 10 µM; hits give high values.
Sequence of Steroidogenic factor 1 (Homo sapiens) (Q13285 whole entry, looked up, the tested form may be a part): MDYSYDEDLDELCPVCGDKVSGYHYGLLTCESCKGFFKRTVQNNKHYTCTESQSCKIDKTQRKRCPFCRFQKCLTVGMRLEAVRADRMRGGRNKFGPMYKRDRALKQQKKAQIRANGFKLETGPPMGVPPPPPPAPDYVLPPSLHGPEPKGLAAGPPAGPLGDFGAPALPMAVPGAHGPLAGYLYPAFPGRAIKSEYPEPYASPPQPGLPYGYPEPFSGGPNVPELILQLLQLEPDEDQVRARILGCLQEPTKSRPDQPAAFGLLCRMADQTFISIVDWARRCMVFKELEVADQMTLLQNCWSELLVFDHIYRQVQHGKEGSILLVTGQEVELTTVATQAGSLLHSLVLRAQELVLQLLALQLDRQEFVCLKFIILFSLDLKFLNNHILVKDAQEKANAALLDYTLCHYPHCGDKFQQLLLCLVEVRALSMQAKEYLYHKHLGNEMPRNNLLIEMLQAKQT
Work on `CCOC(=O)c1ccc(-c2ccc(C(=O)Nc3cccnc3)o2)cc1` yielded an inhibition of -51.3%. `Cn1c(=O)c2c(nc(SCC(=O)Nc3ccccc3N3CCCCC3)n2C)n(C)c1=O` showed an inhibition of -2.8%. `O=C(Nn1cnc2ccccc2c1=O)c1ccc(F)cc1Cl` showed an inhibition of -64.7%. For `O=C(OCC(=O)c1cccs1)C1=COCCO1`, the inhibition was -24.5%. In the case of `COc1ccc(-c2cc(C(=O)NC(C(=O)O)C(C)C)c(C)o2)cc1OC` (stereo not drawn), the inhibition was -56.5%. With `Cc1ccc(OCC(=O)Nc2ccc(-c3nnc(-c4ccco4)o3)cc2)cc1` the inhibition was -65.5%. `CCn1c(CSc2nncn2-c2ccc(OC)cc2)nc2cc(S(=O)(=O)N(C)C)ccc21` gave an inhibition of -10.1%. With `O=C(CN1C(=O)C2C3C=CC(C3)C2C1=O)NCC1COc2ccccc2O1` (stereo not drawn) the inhibition was -7.1%. `c1c2c(cc3sc(N4CCCCC4)nc13)OCCO2` was tested, and the inhibition was 71.4% (active). Molecule `Cc1ccc(N2C(=O)c3ccccc3C2(O)c2ncc[nH]2)cc1` (stereo not drawn) has an inhibition of -6.1%. For `CCOC(=O)c1c(C(C#N)C#N)cc(C)nc1C`, the inhibition was -2.3%. In the case of `COc1cccc(OC)c1C(=O)Nc1nnc(C(C)C)s1`, the inhibition was 5.1%. `CCCCOc1ccc(-c2ncc(C(=O)OCC)c(N)n2)cc1` gave an inhibition of -49.8%. With `CCNC(=O)CCc1nc(-c2ccc(C(C)(C)C)cc2)no1` the inhibition was 86.4% (active). Work on `N/C(=N\c1nc2ccccc2o1)NC(=O)C(Cc1ccccc1)N1C(=O)c2ccccc2C1=O` (stereo not drawn) yielded an inhibition of 0.7%. In the case of `O=C(Cn1cc2c(n1)CCCCC2)NCCN1CCOCC1`, the inhibition was 8.1%. `CC(C)(C)NC(=O)C(c1ccco1)N(Cc1ccc2c(c1)OCO2)C(=O)Cn1nnc2ccccc21` (stereo not drawn) was tested, and the inhibition was -8.6%. In the case of `Cc1cccc(-c2noc(-c3ccc(F)cc3)n2)c1`, the inhibition was -77.6%. For `O=C(CN1C(=O)COc2ccccc21)Nc1ccc(F)cc1`, the inhibition was 8.5%. For `O=C(CCS(=O)(=O)c1ccccc1)Nc1nc2c(s1)CCCC2`, the inhibition was -3.7%. With `COc1cccc(-c2nc3n(n2)C(c2ccccc2Cl)C(C(N)=O)=C(C)N3)c1` (stereo not drawn) the inhibition was 17.2%. `Clc1ccc(Cc2nnc(-c3cccs3)o2)cc1` was tested, and the inhibition was -59.5%. `CCn1c(CNc2ccc(OC)cc2)nnc1SCC(=O)c1ccc(OC)cc1` showed an inhibition of 9.6%. For `COc1ccc(OCc2ccc(-c3nc4ccccc4c(=O)n3N)o2)cc1`, the inhibition was -59%. Work on `COc1ccc(C(CC(=O)O)NC(=O)Cc2ccccc2)cc1` (stereo not drawn) yielded an inhibition of 10.8%. In the case of `COC(=O)c1ccccc1NC(=O)C1CCN(S(=O)(=O)c2cc(OC)ccc2OC)CC1`, the inhibition was 4.4%. Work on `NC(=O)CCCC1=NS(=O)(=O)c2ccccc2N1` yielded an inhibition of 10.1%. For `COC(=O)c1sc(NC(=O)c2ccc(OC)cc2OC)nc1C`, the inhibition was 57.8% (active). With `CCOc1cc(C(=S)N2CCOCC2)ccc1O` the inhibition was 3.9%. `CCOc1ccccc1-n1c(SCC(=O)NCc2ccco2)nnc1-c1ccncc1` showed an inhibition of 6.1%. `CCOc1cc(C(=O)N2CCc3cc(OC)c(OC)cc3C2)ccc1OC(F)F` was tested, and the inhibition was 77.3% (active). For `Cc1nnc(SCC(=O)N(C(C)C)C(C)C)nc1C`, the inhibition was 3.3%. `O=C(c1cccs1)N1CCN(C(=O)N2CCOCC2)CC1` was tested, and the inhibition was -0.9%. `COc1ccc(N2C(=O)CCC(C(=O)Nc3ccccn3)C2c2ccc(OC)c(OC)c2)cc1` (stereo not drawn) gave an inhibition of -11%. In the case of `CC[C@]1(O)C[C@@H]2CN(CCc3c([nH]c4ccccc34)[C@@](C(=O)OC)(c3cc4c(cc3OC)N(C)[C@H]3[C@@](O)(C(=O)OC)[C@H](OC(C)=O)[C@]5(CC)C=CCN6CC[C@]43[C@@H]65)C2)C1`, the inhibition was 73.1% (active). Molecule `CCOC(=O)[C@H]1CCC[C@@H](NS(=O)(=O)c2ccc(NC(C)=O)cc2)C1` has an inhibition of -18.3%. With `CCOc1ccc(-c2nnc(-c3ccco3)o2)cc1` the inhibition was 48% (active). Molecule `Cc1noc(NS(=O)(=O)c2ccc(N3CC(O)=C(c4ccccc4)C3=N)cc2)c1C` has an inhibition of 10.1%. `CCCC(=O)C1=C(N(C)c2ccccc2)CC(C)(C)C(C(=O)OC)C1=O` (stereo not drawn) gave an inhibition of -2.3%. Molecule `OCCCNC(c1ccccc1)c1ccc(O)cc1` (stereo not drawn) has an inhibition of -6.6%. `CCOc1ccccc1NC(=O)CCc1ccc(C)o1` was tested, and the inhibition was 14.7%. In the case of `COCCN(CC(=O)Nc1ccccc1C)S(=O)(=O)c1ccc(S(=O)(=O)N2CCCC2)cc1`, the inhibition was 0.4%. For `COc1ccc(CCN2CNc3c(c(=O)n(C)c(=O)n3C)C2)cc1OC`, the inhibition was -1.5%. For `COc1ccc(C)c2sc(=NC(=O)c3ccc(C#N)cc3)n(C)c12`, the inhibition was -42.4%. `CCCNC(=O)C1CC(=O)N(c2ccc(OCC(=O)Nc3cccc(C)c3C)cc2)C1` (stereo not drawn) was tested, and the inhibition was -1%. In the case of `O=C(CS(=O)(=O)c1cn(Cc2cccc(F)c2)c2ccccc12)N1CCCCC1`, the inhibition was -5.4%. For `CC(=O)OC(C(=O)NCCc1ccccc1)c1cccnc1` (stereo not drawn), the inhibition was 4.1%. For `CCS(=O)(=O)N1CCC(C(=O)N2CCN(c3ccccc3)CC2)CC1`, the inhibition was 0.7%.
